Assay in all cases: DAPPL (digital affinity profiling via proximity ligation, sequencing); 10 mM Tris-HCl pH 7.5, 50 mM NaCl, 1 mM DTT, 4% glycerol, room temperature, 30 min; GST-TFs on glutathione beads, 16-mer random dsDNA library, 0.1% formaldehyde crosslink after washing; high values mean tight binding
Assay [1] concerns the target T1, FEV (Homo sapiens, UniProt Q99581 1-238).
T1 sequence: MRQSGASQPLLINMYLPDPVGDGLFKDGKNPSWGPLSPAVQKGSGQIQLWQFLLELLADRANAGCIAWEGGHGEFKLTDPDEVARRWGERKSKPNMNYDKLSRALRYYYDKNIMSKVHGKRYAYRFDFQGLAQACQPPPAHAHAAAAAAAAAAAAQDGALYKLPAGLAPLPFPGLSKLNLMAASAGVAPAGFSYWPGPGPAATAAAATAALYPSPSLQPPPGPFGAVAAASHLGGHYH
The settings on record: protein: recombinant; tags: N-terminal GST; dsDNA, one strand shown. An outline of the steps:
(§1)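 In yeast, human transcription factors were expressed with a GST fusion, then pulled down on glutathione beads and given DNA barcodes. Pooled with a tag-only sample, they were exposed to 200 nmole of a 16-mer random double-stranded DNA library (Tris/NaCl/DTT/glycerol buffer, room temperature, 30 min), washed, crosslinked with 0.1% formaldehyde, proximity-ligated using BsaI/T4 ligase for 1 h at 37 °C, PCR-amplified and read on an Illumina NextSeq500. Each hexamer's frequency of reads for a factor, divided by the matching frequency for the tag-only sample, gives the binding signal.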

In assay [2] the target is ETV5 (Homo sapiens, UniProt P41161 1-510). As to conditions: protein: recombinant; tags: N-terminal GST; dsDNA, one strand shown. A digest of the protocol: as §1
Assay [3] has as its target HSF1 (Homo sapiens, UniProt Q00613 1-529). The settings on record: protein: recombinant; tags: N-terminal GST; chain copies: 3; dsDNA, one strand shown. An outline of the steps:
as §1

For assay [4], the target named is T2, SPIC (Homo sapiens, UniProt Q8N5J4 1-248).
T2 sequence: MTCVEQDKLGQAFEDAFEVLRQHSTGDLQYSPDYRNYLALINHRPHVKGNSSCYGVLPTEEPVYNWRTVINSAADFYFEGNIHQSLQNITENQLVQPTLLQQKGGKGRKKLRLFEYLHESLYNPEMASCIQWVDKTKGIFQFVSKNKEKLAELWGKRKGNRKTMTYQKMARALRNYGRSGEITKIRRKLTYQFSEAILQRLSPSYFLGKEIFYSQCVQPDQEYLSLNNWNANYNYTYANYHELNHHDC
As to conditions: protein: recombinant; tags: N-terminal GST; dsDNA, one strand shown. An outline of the steps: as §1

In assay [5] the target is ELF4 (Homo sapiens, UniProt Q99607 1-663). As to conditions: protein: recombinant; tags: N-terminal GST; dsDNA, one strand shown. A digest of the protocol:
as §1

Assay [6] has as its target T3, ELK4 (Homo sapiens, UniProt P28324-2 1-405).
T3 sequence: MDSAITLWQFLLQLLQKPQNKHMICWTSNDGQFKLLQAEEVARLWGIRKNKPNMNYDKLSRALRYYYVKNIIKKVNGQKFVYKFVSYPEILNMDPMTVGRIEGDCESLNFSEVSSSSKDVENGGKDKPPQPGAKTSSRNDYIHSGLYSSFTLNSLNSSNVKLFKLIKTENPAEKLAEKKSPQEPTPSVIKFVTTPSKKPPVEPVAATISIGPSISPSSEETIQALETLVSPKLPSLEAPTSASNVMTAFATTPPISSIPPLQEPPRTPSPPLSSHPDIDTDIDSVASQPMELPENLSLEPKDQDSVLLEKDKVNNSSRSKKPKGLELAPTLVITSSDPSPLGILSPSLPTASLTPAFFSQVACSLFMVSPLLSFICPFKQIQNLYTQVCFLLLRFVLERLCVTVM
As to conditions: protein: recombinant; tags: N-terminal GST; dsDNA, one strand shown. A digest of the protocol:
as §1

The target in assay [7] is T4, ETV2 (Homo sapiens, UniProt O00321 1-342).
T4 sequence: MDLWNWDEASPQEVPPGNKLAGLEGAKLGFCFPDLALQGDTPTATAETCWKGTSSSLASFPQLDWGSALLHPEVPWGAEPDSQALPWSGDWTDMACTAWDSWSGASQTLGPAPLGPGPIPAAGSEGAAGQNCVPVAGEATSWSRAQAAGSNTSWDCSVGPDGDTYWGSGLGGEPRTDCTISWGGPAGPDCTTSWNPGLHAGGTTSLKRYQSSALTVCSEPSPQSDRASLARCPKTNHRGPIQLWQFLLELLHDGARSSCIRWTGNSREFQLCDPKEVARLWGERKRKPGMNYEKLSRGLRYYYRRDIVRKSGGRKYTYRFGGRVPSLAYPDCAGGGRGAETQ
As to conditions: protein: recombinant; tags: N-terminal GST; dsDNA, one strand shown. A digest of the protocol:
as §1

Assay [8] concerns the target T5, ELF3 (Homo sapiens, UniProt P78545 1-371).
T5 sequence: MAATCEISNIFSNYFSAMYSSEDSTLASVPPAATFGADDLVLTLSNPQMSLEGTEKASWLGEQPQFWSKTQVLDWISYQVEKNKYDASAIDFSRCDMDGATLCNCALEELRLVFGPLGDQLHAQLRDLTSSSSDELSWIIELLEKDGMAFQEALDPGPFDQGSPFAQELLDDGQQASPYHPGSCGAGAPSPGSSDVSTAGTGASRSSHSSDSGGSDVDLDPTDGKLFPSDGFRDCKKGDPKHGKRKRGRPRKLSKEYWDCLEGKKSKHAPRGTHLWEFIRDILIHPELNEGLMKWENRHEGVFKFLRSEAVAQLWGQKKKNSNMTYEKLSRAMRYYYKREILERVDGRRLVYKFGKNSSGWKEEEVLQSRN
As to conditions: protein: recombinant; tags: N-terminal GST; dsDNA, one strand shown. A digest of the protocol:
as §1

For assay [9], the target named is CRX (Homo sapiens, UniProt O43186 1-299). The settings on record: protein: recombinant; tags: N-terminal GST; dsDNA, one strand shown. An outline of the steps:
as §1

In assay [10] the target is ETV1 (Homo sapiens, UniProt P50549 1-477). The settings on record: protein: recombinant; tags: N-terminal GST; dsDNA, one strand shown. An outline of the steps: as §1
The target of assay [11] is T6, ERF (Homo sapiens, UniProt P50548 1-548).
T6 sequence: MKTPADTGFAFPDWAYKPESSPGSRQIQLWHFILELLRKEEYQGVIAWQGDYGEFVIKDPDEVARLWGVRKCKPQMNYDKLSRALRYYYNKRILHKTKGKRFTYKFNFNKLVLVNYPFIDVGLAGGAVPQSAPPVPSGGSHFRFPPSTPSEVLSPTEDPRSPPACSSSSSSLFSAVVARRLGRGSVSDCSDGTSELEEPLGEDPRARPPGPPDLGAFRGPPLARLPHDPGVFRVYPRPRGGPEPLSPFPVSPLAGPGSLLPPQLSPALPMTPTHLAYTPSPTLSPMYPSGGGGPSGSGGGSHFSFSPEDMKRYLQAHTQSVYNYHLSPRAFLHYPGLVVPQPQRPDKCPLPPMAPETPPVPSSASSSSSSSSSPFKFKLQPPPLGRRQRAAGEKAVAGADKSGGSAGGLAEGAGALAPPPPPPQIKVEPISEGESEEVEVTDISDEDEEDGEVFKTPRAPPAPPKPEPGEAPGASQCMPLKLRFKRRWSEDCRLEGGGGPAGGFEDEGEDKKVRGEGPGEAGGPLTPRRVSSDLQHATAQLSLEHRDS
As to conditions: protein: recombinant; tags: N-terminal GST; dsDNA, one strand shown. An outline of the steps: as §1

The target of assay [12] is T7, ETV3L (Homo sapiens, UniProt Q6ZN32 1-361).
T7 sequence: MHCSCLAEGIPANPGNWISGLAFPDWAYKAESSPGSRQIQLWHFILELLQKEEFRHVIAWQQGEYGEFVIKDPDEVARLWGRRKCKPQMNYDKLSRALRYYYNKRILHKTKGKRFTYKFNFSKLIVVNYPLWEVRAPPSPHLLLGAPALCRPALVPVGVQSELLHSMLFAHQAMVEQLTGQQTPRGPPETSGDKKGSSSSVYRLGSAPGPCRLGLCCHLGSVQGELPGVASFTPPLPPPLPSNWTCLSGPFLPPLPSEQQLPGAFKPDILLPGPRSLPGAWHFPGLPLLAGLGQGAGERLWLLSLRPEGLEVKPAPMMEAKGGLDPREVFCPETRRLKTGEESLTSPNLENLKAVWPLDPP
As to conditions: protein: recombinant; tags: N-terminal GST; dsDNA, one strand shown. A digest of the protocol: as §1

In assay [13] the target is T8, ETS2 (Homo sapiens, UniProt P15036 1-469).
T8 sequence: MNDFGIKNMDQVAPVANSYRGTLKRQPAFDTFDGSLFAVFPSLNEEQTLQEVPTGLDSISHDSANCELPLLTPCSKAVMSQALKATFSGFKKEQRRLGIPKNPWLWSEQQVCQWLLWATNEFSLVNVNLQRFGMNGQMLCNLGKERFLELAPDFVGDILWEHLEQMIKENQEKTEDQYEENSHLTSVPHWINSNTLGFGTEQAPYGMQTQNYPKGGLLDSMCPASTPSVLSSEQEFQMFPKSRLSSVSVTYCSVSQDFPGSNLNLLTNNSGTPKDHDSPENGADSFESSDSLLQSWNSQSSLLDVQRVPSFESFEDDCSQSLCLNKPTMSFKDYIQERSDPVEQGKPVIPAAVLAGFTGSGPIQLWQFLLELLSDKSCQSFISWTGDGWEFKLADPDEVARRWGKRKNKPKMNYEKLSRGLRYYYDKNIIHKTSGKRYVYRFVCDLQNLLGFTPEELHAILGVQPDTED
The settings on record: protein: recombinant; tags: N-terminal GST; dsDNA, one strand shown. An outline of the steps: as §1

For assay [14], the target named is T9, SPDEF (Homo sapiens, UniProt O95238 1-335).
T9 sequence: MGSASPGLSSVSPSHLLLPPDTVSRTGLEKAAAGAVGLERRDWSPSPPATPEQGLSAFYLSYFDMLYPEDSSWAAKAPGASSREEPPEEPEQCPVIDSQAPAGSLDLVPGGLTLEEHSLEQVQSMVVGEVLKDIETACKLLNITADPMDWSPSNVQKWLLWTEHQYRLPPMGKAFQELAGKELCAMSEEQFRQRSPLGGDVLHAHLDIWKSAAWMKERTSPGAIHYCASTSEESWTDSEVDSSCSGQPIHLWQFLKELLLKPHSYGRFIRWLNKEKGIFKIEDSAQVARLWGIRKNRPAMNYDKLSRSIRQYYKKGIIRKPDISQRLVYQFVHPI
The settings on record: protein: recombinant; tags: N-terminal GST; dsDNA, one strand shown. A digest of the protocol:
as §1

The target in assay [15] is T10, ETV7 (Homo sapiens, UniProt Q9Y603 1-341).
T10 sequence: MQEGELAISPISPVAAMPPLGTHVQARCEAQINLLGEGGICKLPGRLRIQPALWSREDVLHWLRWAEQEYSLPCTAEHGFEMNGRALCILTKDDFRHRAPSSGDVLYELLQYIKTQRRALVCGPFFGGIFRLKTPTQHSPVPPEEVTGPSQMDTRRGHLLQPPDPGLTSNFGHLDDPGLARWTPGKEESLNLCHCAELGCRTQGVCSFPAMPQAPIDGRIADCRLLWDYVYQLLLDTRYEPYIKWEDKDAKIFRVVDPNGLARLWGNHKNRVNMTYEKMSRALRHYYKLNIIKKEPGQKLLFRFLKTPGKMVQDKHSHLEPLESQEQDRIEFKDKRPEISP
The settings on record: protein: recombinant; tags: N-terminal GST; dsDNA, one strand shown. A digest of the protocol:
as §1

Assay [16] concerns the target T11, ELF5 (Homo sapiens, UniProt Q9UKW6-2 1-255).
T11 sequence: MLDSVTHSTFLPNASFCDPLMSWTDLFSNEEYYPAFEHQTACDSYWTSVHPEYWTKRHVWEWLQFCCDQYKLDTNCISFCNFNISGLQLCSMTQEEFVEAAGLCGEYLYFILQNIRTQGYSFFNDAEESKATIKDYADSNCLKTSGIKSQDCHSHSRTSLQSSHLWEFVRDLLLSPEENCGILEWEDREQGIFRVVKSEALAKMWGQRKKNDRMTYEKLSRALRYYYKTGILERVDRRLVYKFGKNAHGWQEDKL
The settings on record: protein: recombinant; tags: N-terminal GST; dsDNA, one strand shown. An outline of the steps:
as §1

The target of assay [17] is T12, ETV3 (Homo sapiens, UniProt P41162-2 1-143).
T12 sequence: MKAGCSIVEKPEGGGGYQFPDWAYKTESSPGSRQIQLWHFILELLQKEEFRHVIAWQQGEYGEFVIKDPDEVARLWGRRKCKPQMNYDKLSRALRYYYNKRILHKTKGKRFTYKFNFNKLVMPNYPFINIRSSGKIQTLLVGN
As to conditions: protein: recombinant; tags: N-terminal GST; dsDNA, one strand shown. An outline of the steps:
as §1

Assay [18] deals with ETV6 (Homo sapiens, UniProt P41212 1-452). The settings on record: protein: recombinant; tags: N-terminal GST; dsDNA, one strand shown. An outline of the steps:
as §1

This is an account of results in publication PMC7862700, “An all-to-all approach to the identification of sequence-specific readers for epigenetic DNA modifications on cytosine”.

ETV6, sequence (P41212 whole entry): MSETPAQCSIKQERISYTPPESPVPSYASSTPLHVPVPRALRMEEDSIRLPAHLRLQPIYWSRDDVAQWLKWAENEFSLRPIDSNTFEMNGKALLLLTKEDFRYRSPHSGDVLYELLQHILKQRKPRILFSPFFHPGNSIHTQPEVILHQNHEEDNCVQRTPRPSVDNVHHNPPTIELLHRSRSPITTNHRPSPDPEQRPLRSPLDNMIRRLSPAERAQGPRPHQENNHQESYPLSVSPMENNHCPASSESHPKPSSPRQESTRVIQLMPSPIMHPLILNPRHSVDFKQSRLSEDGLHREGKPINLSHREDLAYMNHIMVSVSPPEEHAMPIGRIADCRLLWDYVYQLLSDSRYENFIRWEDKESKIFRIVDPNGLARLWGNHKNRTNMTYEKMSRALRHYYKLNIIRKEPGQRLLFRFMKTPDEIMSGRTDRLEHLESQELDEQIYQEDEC
CRX, sequence (O43186 whole entry): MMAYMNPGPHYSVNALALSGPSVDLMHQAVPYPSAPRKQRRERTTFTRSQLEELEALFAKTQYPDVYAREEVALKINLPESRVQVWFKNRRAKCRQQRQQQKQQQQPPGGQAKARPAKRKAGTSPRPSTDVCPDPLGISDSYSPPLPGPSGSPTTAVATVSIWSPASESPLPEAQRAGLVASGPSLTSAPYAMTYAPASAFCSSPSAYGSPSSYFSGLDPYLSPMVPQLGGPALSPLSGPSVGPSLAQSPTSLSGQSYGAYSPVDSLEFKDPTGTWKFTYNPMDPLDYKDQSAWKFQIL
ETV5, sequence (P41161 whole entry): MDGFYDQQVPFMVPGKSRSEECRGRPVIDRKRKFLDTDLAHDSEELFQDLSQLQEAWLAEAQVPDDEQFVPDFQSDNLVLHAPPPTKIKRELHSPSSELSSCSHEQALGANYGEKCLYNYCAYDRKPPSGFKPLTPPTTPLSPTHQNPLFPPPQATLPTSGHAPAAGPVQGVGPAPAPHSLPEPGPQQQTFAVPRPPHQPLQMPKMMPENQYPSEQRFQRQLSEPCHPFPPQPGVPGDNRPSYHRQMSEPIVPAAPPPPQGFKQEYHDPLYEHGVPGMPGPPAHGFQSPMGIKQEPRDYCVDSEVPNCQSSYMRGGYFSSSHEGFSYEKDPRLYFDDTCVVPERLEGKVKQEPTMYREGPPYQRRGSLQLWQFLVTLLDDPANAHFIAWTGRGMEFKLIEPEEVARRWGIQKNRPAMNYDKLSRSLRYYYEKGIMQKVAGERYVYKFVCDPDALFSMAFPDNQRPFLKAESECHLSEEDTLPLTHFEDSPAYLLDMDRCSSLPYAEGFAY
ELF4, sequence (Q99607 whole entry): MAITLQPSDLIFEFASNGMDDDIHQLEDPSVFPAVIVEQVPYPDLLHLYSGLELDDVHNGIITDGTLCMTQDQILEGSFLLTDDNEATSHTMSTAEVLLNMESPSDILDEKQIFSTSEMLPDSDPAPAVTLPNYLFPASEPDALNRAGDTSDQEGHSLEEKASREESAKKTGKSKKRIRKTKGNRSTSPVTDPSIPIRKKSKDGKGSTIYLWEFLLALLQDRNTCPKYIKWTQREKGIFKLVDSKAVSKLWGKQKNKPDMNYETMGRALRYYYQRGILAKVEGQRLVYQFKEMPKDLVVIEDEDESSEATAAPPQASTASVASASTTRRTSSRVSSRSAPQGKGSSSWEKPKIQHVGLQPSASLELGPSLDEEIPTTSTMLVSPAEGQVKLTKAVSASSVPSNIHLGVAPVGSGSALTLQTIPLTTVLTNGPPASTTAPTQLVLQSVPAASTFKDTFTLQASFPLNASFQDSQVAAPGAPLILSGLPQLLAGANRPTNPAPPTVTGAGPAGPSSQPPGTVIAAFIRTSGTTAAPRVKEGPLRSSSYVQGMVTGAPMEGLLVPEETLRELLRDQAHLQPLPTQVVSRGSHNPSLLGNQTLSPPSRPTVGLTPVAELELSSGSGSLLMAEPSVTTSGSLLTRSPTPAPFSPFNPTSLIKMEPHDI
HSF1, sequence (Q00613 whole entry): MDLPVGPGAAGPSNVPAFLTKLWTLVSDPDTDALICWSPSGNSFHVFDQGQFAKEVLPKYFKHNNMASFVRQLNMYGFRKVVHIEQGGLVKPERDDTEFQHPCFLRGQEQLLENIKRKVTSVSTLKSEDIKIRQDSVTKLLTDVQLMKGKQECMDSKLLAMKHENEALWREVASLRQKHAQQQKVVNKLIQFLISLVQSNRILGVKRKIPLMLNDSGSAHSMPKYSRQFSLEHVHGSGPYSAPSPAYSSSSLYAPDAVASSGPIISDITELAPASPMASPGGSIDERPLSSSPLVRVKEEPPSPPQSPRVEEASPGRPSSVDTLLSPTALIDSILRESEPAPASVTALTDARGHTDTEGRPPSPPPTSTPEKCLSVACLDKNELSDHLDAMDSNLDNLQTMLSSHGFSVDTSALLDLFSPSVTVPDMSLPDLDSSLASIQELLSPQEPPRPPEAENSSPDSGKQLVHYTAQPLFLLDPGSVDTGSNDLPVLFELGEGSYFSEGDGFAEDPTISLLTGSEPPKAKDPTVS
ETV1, sequence (P50549 whole entry): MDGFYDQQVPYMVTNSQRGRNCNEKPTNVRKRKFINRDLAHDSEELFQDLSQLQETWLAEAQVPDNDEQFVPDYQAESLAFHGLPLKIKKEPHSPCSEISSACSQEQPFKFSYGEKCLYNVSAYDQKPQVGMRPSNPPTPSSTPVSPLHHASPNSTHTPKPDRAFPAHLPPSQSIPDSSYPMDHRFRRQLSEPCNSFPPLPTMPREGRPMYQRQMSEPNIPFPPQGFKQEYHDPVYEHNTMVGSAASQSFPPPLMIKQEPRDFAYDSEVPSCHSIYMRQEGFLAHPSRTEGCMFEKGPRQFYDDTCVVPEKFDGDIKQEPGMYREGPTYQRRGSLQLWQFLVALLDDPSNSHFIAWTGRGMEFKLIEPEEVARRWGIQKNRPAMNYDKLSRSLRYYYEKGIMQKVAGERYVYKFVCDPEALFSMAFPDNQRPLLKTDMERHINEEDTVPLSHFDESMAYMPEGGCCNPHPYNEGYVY

On to ACCAAT, for which the binding signal in assay [1] is 1.25 fold enrichment (6-mer frequency, TF over GST control); in assay [2] it was 1.24 fold enrichment (6-mer frequency, TF over GST control); in assay [3], 1.16 fold enrichment (6-mer frequency, TF over GST control); in assay [4] it was 1.31 fold enrichment (6-mer frequency, TF over GST control); in assay [5], 1.38 fold enrichment (6-mer frequency, TF over GST control); in [6], 1.35 fold enrichment (6-mer frequency, TF over GST control). Besides, the binding signal in [7] is 1.13 fold enrichment (6-mer frequency, TF over GST control); in assay [8] it was 1.28 fold enrichment (6-mer frequency, TF over GST control); in [9], 1.16 fold enrichment (6-mer frequency, TF over GST control); in assay [10] it was 1.3 fold enrichment (6-mer frequency, TF over GST control); in [11], 1.32 fold enrichment (6-mer frequency, TF over GST control); in assay [12], 1.28 fold enrichment (6-mer frequency, TF over GST control). The binding signal in [13] is 1.39 fold enrichment (6-mer frequency, TF over GST control); in assay [14], 1.24 fold enrichment (6-mer frequency, TF over GST control); in [15], 1.29 fold enrichment (6-mer frequency, TF over GST control); in assay [16] it was 1.23 fold enrichment (6-mer frequency, TF over GST control); in [17], 1.29 fold enrichment (6-mer frequency, TF over GST control); in [18] it was 1.34 fold enrichment (6-mer frequency, TF over GST control).
